Assay outcomes as filed in PubChem BioAssay.
In the library only some 5.7% were active in any assay of this set; here they are far more common.
B2AR arrestin – recruits beta-arrestin to the human beta2-adrenergic receptor. P07550. beta-arrestin recruitment to beta2AR, cell-based reporter. Potency, µM (highest dose often 46.1 µM), for inactives: at the highest dose activation, most hits filed as activators. 0.02% of 330,000 active;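 note: 0% = DMSO controls and full agonism = EC100 isoproterenol or metaproterenol; nearly all actives have a fitted effect of over 65% in size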
Gal4-VP16 FLuc – counter-screen for ROR gamma inhibitors: Gal4-VP16 reporter. Drosophila S2 Gal4-VP16 UAS-luciferase, luminescence, 20 h. 3.5% of 310,000 active. Potency, µM (titrated, usually from 53.6 µM), without a hit: top-dose activity, negative = inhibition, usual class: inhibitors;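 note: Gal4-VP16 expression switched on by copper sulfate through the metallothionein promoter; nearly all actives have a fitted effect of over 50% in size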
NPSR antagonist – antagonists of human neuropeptide S receptor cAMP signaling. CHO-NPSR cells, cAMP TR-FRET, antagonist mode. Potency, µM (titrated, usually from 38.3 µM), without a hit: top-dose activity change, negative = inhibition, hits mostly inhibitors. 1% of 220,000 active. AID 1461; note: nearly all actives have a fitted effect of over 50% in size
RORgamma inh – inhibitors of mouse ROR gamma transcriptional activity. Drosophila S2 Gal4-RORgamma UAS-luciferase reporter, 20 h. Potency, µM (series often up to 53.6 µM), for inactives: at the highest dose activity change, negative = inhibition, usual class: inhibitors. 5.4% of 310,000 active. AID 2551; note: nearly all actives have a fitted effect of over 60% in size
Target sequence (P51450 whole entry, looked up, the tested form may be a part): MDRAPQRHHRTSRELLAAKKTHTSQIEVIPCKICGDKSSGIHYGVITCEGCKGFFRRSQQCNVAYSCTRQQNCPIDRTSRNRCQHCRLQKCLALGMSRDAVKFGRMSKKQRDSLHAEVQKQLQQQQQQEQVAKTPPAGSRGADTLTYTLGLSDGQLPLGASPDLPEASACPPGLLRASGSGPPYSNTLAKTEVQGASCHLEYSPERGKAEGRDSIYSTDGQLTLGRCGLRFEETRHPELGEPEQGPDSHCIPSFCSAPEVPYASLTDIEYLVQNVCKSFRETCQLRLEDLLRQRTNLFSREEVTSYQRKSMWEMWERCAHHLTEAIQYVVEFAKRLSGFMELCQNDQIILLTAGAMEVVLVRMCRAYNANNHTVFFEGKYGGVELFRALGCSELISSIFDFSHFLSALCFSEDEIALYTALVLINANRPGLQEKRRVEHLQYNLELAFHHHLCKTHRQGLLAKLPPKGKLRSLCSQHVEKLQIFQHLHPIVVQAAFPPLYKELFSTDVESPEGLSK
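Compounds are pin-transferred onto Drosophila Schneider cells expressing a copper-inducible Gal4–ROR gamma transactivation domain fusion. After 1 hr, copper sulfate is added to 700 uM final; luciferase is read 20 hr later.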
An asterisk follows results filed as active; ? = inconclusive; . = not tested or not shown; [ ] = remark or other dose. Calls come from the whole dose curve; as a rule, active = well fitted curve in the direction sought with a large enough effect; inconclusive = small, poorly fitted or top-dose-only effect, or another doubt; inactive = no such curve, though single readings can be large; an effect the other way counts as inactive or inconclusive. Unless noted, % is set by controls: 0 for no effect and ±100 for the full control effect; potency is the fitted concentration of half-maximal effect.

SMILES	B2AR arrestin	Gal4-VP16 FLuc	NPSR antagonist	RORgamma inh
S=C(NCc1ccccc1)NCc1ccccc1	1%	-8%	-15%[46.1 µM]	?
COC(=O)c1cccc(NC(=S)NCCC2=CCCCC2)c1	1%	?	-11%[46.1 µM]	3.2µM*
COc1ccccc1-c1cn[nH]c1-c1ccc(O)cc1O	0%	?	.	?
Cc1cc(C)c(S(=O)(=O)NNC(=O)C2CCN(Cc3ccccc3)CC2)c(C)c1	0%	-1%	-1%[46.1 µM]	7%
COc1ccc(C(=O)NCC(C)(C)N2CCOCC2)cc1S(=O)(=O)N1CCCC1	6%	.	.	.
Nc1cccc2c1C(=O)N(C(=O)/C=C/c1ccc(F)cc1)C2=O	0%	-2%	11%	13µM*
O=C(N/N=C/c1ccccn1)c1cc(-c2ccncc2)nc2ccccc12	2%	?	1%	8.9µM*
CCc1ccc(Nc2nc3ccccc3c(=O)s2)cc1	0%	1.4µM*	-5%	0.89µM*
O=C(CNC(=O)c1nc[nH]c1C(=O)N1CCc2ccccc2C1)OCc1ccccc1	0%	?	.	14µM*
Cc1cc(C(=O)NC(=S)Nc2ccccc2N2CCOCC2)ccc1[N+](=O)[O-]	-1%	14µM*	-18%	2.8µM*
COc1ccc(C(=O)/C=C/Nc2ccc([N+](=O)[O-])cc2C)cc1OC	0%	-19%	-4%[46.1 µM]	-4%
C/C(=N\NC(=O)c1ccc2c(c1)OCO2)c1ccco1	0%	?	4%	?
NCCCCCCC(O)(P(=O)(O)O)P(=O)(O)O	.	-6%	.	0%
Cn1cc(S(=O)(=O)NC[C@H]2O[C@@H](n3cnc4c(N)ncnc43)[C@H](O)[C@@H]2O)cn1	0%	.	.	.
CCCC(=O)Nc1ccc(S(=O)(=O)N2CCCC2)cc1	0%	11%	-4%[46.1 µM]	16%
COc1cc(C(=O)NCC(=O)OCCN2C(=O)c3ccccc3C2=O)cc(OC)c1OC	0%	4%	10%	-1%
COc1ccc(OC)c(S(=O)(=O)N2CCC(C(=O)NCc3ccccn3)CC2)c1	0%	7%	.	11%
CCCOc1ccc(N)cc1N	0%	?	-19%[46.1 µM]	4.5µM*
O=C(CN(Cc1ccccc1)C(=O)CCl)c1cccc(Br)c1	0%	.	.	.
COc1ccccc1NC(=S)N/N=C1\CC(C)(C)Oc2ccc(O)cc21	?	?	-47%	?
Cc1cc2nc(-c3cccnc3SCC(=O)NCc3ccco3)[nH]c2cc1C	0%	13µM*	?	11µM*
CC(=O)c1ccc(NC(=O)C(C)Nc2ccc(Cl)cc2)cc1 (centres undefined)	0%	2%	-39%	?
Cc1nc2c(c(=O)n1CCC1=CCCCC1)c1nc3ccccc3nc1n2/N=C/c1ccco1	0%	14%	10µM*	18%
COc1ccccc1C(=O)NNC(=O)C1CCCO1 (centres undefined)	0%	9%	.	11µM*
COc1c(-c2coc3cc4c(cc3c2=O)CC(O)C(C)(C)O4)ccc2c1C=CC(C)(C)O2 (centres undefined)	.	-4%	.	1.1µM*
SMILES	B2AR arrestin	Gal4-VP16 FLuc	NPSR antagonist	RORgamma inh
O=C(c1cccc(F)c1)N1CCC2(CCN(Cc3ccccc3)CC2)CC1	.	3%	.	-19%
COc1cccc(-c2cc(C(=O)NC3CCCCC3)no2)c1	0%	24%	.	11%
O=C1C2C3C=CC(C4CC34)C2C(=O)N1/N=C/c1ccc(-c2ccc([N+](=O)[O-])cc2)o1 (centres undefined)	0%	-12%	-19%	0%
O=C(N/N=C/C1C(c2ccccc2)C1(Cl)Cl)c1cccc(Cl)c1 (centres undefined)	6%	4.5µM*	?	2.8µM*
NC(=O)N/N=C/c1cccc(C(F)(F)F)c1	0%	-5%	-17%	18%
C#CCOC(=O)c1ccccc1C(=O)OCC#C	0%	-10%	-4%[46.1 µM]	5%
COc1ccc(S(=O)(=O)Nc2cccc3c2O[C@H](CN(C)C(=O)Nc2ccc(C(F)(F)F)cc2)[C@@H](C)CN([C@H](C)CO)C3=O)cc1	0%	.	.	.
Cc1cc(-n2c(C)cc(C(=O)CCl)c2C)no1	0%	?	-6%	6.3µM*
C/C(=N\NC(=O)CSc1nc2ccccc2o1)c1ccc(O)cc1	0%	3%	-5%	11µM*
O=C(COC(=O)c1cc(=O)[nH]c2ccccc12)Nc1ccc(F)cc1	-1%	.	.	.
NCCCC[C@H](NC(=O)[C@@H]1CCCN1C(=O)[C@H](CO)NC(=O)[C@H](CC(=O)O)NC(=O)CNC(=O)[C@H](CCCN=C(N)N)NC(=O)CN)C(=O)O	.	-7%	.	-2%
Cc1ccc2nc3nc4ccc[nH]c4cc3c2c1	.	2%[10 µM]	.	?
COc1ccc(C2CC(c3ccc(Cl)cc3)Nc3nc(NC(=O)c4ccco4)nn32)cc1 (centres undefined)	-1%	0.16µM*	-26%[46.1 µM]	0.71µM*
C=CCOc1ccc(CN(C)Cc2nc3cc(C(F)(F)F)ccc3c(=O)[nH]2)cc1	0%	?	-20%	7.1µM*
Fc1cccc(NC(=S)NCc2ccc(Cl)cc2)c1	0%	18µM*	-15%	6.3µM*
CCOC(=O)c1c(NC(=S)Nc2cccc(C)c2)sc2c1CC(C)(C)SC2	0%	2µM*	-56%	2µM*
O=C(NC(=S)Nc1ccc(S(=O)(=O)NC2CCCCC2)cc1)c1cccs1	0%	0.45µM*	?	1.1µM*
CC(C1CCN(Cc2cn(C)nc2-c2cccc(Cl)c2)CC1)N1CCOCC1 (centres undefined)	0%	5%	-1%	6%
O=C(/C=C/c1ccccc1Cl)N1CCCN(C(=O)/C=C/c2ccccc2Cl)CC1	0%	-8%	5%	31%
Cc1ccc(S(=O)(=O)N(C)c2ccc(C(=O)N(C)Cc3nc4ccccc4c(=O)[nH]3)cc2)cc1	0%	.	.	.
Nc1nc(CN2CCN(c3ccccc3F)CC2)nc(N2CCCc3ccccc32)n1	0%	?	-13%	11µM*
Cc1cc(C)n(CCC(=O)N=Nc2c(O)[nH]c3ccc(Br)cc23)n1	3%	2%	-46%	-13%
CCC(=O)NNc1nc2c(F)cc(F)cc2s1	0%	-28%	11%	-6%
CN(C)/C=N/c1nc2ccc3c(c2s1)CCCC3	-1%	-5%	12%[46.1 µM]	10µM*
C/C(=N\Nc1ccc(S(N)(=O)=O)cc1[N+](=O)[O-])c1ccc2c(c1)OCO2	0%	11µM*	-2%	?
SMILES	B2AR arrestin	Gal4-VP16 FLuc	NPSR antagonist	RORgamma inh
C/C(CC(=O)Nc1ccc(Cl)cc1C(F)(F)F)=N\NC(N)=S	12%	?	20%	13µM*
COCCn1c(C)cc(C(=O)CSc2nc3ccccc3o2)c1C	-1%	?	-18%[46.1 µM]	-7%
COc1cccc(-c2csc(N3CCN(C(=S)Nc4ccccc4Cl)CC3)n2)c1	4%	?	-13%[46.1 µM]	11µM*
COc1ccc(NC(=O)COC(=O)CNS(=O)(=O)c2ccc(C)cc2)c(OC)c1	-1%	-5%	11%	-10%
Fc1ccc(-[n+]2nc(Nc3ccccc3)sc2-c2c(Cl)cccc2Cl)cc1	0%	0%	.	-37%
CC(C)=NOC[C@@H](O)COCc1ccco1	.	0%[10 µM]	.	4%[10 µM]
COc1ccc(C(=O)NC(=S)NNC(=O)c2ccccc2O)cc1	0%	1%	.	7%
